Screens: PubChem, Small Molecule Screening Facility, UW Madison
Many of the other results were omitted from the sample, so hits are more common in it than they were.
RMI-FANCM inh: inhibitors of human RMI core complex binding to FANCM MM2 | Fluorescence polarization, RMI core complex with F-MM2 peptide; hits give low values | FP signal (polarization) at 33 µM | 70,000 tested, 0.58% active; in the data active means FP signal below about 40
Large screens that a line does not name were inactive; ! = a repeat was not active.

Cc1nc2sc(C)c(C)n2c(=O)c1NC(=O)C1CCCO1 (stereo not given)	none
CCN1CCCC1CNC(=O)c1cc(S(N)(=O)=O)ccc1OC (stereo not given)	RMI-FANCM inh 2!
COc1ccc(-c2cc3nc(C)cc(C)n3n2)cc1OC	none
Cc1cc(NC(=O)CCN2C(=O)/C(=C3\SC(=S)N(CCC(=O)Nc4cc(C)on4)C3=O)SC2=S)no1	RMI-FANCM inh 21
CCOC(=O)N1CCN(C(=O)CSc2nc(=O)n3ccc(C)cc3n2)CC1	RMI-FANCM inh 29
Cc1nc2ccccc2nc1C	none
CC(=O)CC1(O)C(=O)N(Cc2ccc(C)cc2)c2c(Cl)ccc(Cl)c21 (stereo not given)	none
N#Cc1c(-c2ccco2)cc(-c2ccco2)[nH]c1=O	none
CC(C)CN1C(=O)C(C)(C)COc2ccc(NC(=O)C34CC5CC(CC(C5)C3)C4)cc21	none
COC(=O)c1ccccc1NS(=O)(=O)c1cccc2cccnc12	none
Cc1cc(C(=O)N2CCN(C3c4ccccc4-c4ccccc43)CC2)c(C)o1	none
C[C@H](CCC(=O)O)[C@H]1CCC2C3C(CC[C@@]21C)[C@@]1(C)CC[C@@H](O)C[C@H]1C[C@@H]3O (stereo not given in full)	none
COc1ccc(Cc2nn3c(C(=O)c4cccs4)nn(-c4ccc(C)cc4)c3nc2=O)cc1	none
Cc1c(C)c2c(c(C)c1O)CCC(C)(CN1CCN(c3cc(N4CCCC4)nc(N4CCCC4)n3)CC1)O2 (stereo not given)	none
CC(C)Sc1nc(N2CCCC2)c2cnn(CCNC(=O)c3ccc(F)c(F)c3)c2n1	none
C/C(Cl)=C/CSc1nc2c(c(=O)n(Cc3ccc(Cl)cc3)c(=O)n2C)n1C	none
CCOc1ccc(NC(=O)CC2CCCCN2S(=O)(=O)c2ccc(C)cc2)cc1 (stereo not given)	none
CCOC(=O)c1ccc(Nc2nn3c(=O)c4cc(C)ccc4nc3s2)cc1	none
O=C(Nc1nc(-c2ccccn2)cs1)c1ccc2ncsc2c1	none
CCOC(=O)Cn1cnc2c(oc3nc(-c4ccccc4)cc(-c4ccccc4)c32)c1=O	none
O=C(CSc1ncnc2[nH]ncc12)Nc1nc(-c2ccco2)c(-c2ccco2)s1	RMI-FANCM inh -3
COc1cccc2cc(C(=O)Nc3nnc(-c4ccc5c(c4)OCO5)o3)oc12	none
Oc1c(Cl)cc(Cl)cc1/C=N\NC(=S)NC1CC2CCC1C2 (stereo not given)	RMI-FANCM inh 11
Oc1ccccc1/C=N\NC(=S)NC1CC2C=CC1C2 (stereo not given)	none
CS(=O)(=O)c1ccc(Nc2nc(CC(=O)NCc3ccco3)cs2)cc1	none
Cn1nc2c(c1NC(=O)COc1ccccc1)CCC2	none
O=C(O)c1cc(O)c2c(c1)C(=O)c1cc(O)cc(O)c1C2=O	none
O=C(CN1C(=O)/C(=C\c2cccs2)SC1=S)Nc1cccc(Br)c1	none
CCNc1nc(SCC(=O)NC(=O)NCc2ccccc2)nc2sc3c(c12)CCN(C)C3	none
N#Cc1c(SCC(=O)c2ccc(O)c(O)c2)nc2c(c1-c1ccc(OCc3ccccc3)cc1)CCCC2	RMI-FANCM inh 24
O=C(CSc1nnc(CNC(=O)c2cccs2)n1-c1ccc(Br)cc1)Nc1nccs1	none
Cc1ccc(N2C(=O)C=CC2=O)c([N+](=O)[O-])c1	RMI-FANCM inh -7
Cc1occc1-c1nc2s/c(=C\c3ccc(-c4cccc(C(F)(F)F)c4)o3)c(=O)n2n1	RMI-FANCM inh 16
CCOc1cccc2cc(-c3csc(NC(=O)c4ccnn4C)n3)oc12	none
O=C1NN=CC1CCCN=Cc1cc(Cl)cc(Cl)c1O (stereo not given)	RMI-FANCM inh 24
CC(=O)Oc1ccccc1C(=O)O	none
O=C(Nc1nc(-c2ccccc2)cs1)c1cc([N+](=O)[O-])ccc1Cl	none
Cc1nc(CSCC(=O)Nc2ccc(Cl)cc2)cs1	none
Cc1oc(-c2cc(C(F)(F)F)ccc2Cl)cc1C(=O)N1CCOCC1	none
COc1ccc(Cl)c2sc(N(CCCN(C)C)C(=O)c3ccno3)nc12	none
C=CCN(CC=C)S(=O)(=O)c1ccc2nc(NC(=O)/C=C/c3ccco3)sc2c1	none
Cc1cc(=O)oc2c(O)c(O)ccc12	none
O=c1c2scc(-c3cccc(Cl)c3)c2ncn1Cc1cc(=O)n2ccccc2n1	RMI-FANCM inh 16
Cc1ccc(/C=c2\sc3nc(=O)c(C)nn3c2=O)o1	none
Cc1cc(NC(c2cccc([N+](=O)[O-])c2)c2ccc3cccnc3c2O)no1 (stereo not given)	none
CSc1nc2ccc3nc(NC(=O)c4cccc([N+](=O)[O-])c4)sc3c2s1	none
COc1ccc(-n2c(C)nc3ccc(NC(=O)CCSc4ccccc4)cc3c2=O)cc1	none
CCOc1ccc(NC(=O)CSc2nc(CC)c3c(c2C#N)CCCC3)cc1	none
COCCN1CCC(CNC(=O)c2ccc3c(c2)OCO3)CC1	none
CS(=O)(=NC(=O)c1cncc(C#Cc2ccccc2)c1)c1ccccc1 (stereo not given)	none
CS(=O)(=O)c1ncc(Br)c(C(=O)O)n1	none
O=c1ccc(-c2ccccc2F)nn1Cc1nc(-c2ccccc2Cl)no1	none
COc1ccc(C)c2sc(=NC(=O)c3cc4ccccc4oc3=O)n(C)c12	none
CCOc1cc(C(=O)Nc2nc3ccc(C(=O)OC)cc3s2)cc(OCC)c1OCC	none
O=C(O)c1cccc(Nc2nc3ccccc3nc2NS(=O)(=O)c2ccc(F)cc2)c1	none
COc1ccc(-c2nc(SC(CC(=O)NCCN3CCOCC3)c3ccc(OC)cc3)n[nH]2)cc1 (stereo not given)	RMI-FANCM inh 22
COC(=O)c1ccc(/C=N\NC(=O)c2cc(-c3ccccc3Cl)n[nH]2)cc1	none
C=CCN1C(=O)C(C)(C)COc2cc(NC(=O)c3ccccc3C)ccc21	none
COc1cccc(-c2nnc3ccc(OCCNC(=O)c4ccc(F)cc4)nn23)c1	none
O=C(Cc1ccc([N+](=O)[O-])cc1)N/N=C\c1cn(-c2ccccc2)nc1-c1ccccc1	none
CCOc1ccccc1CN1C(=O)C(NC(C)=O)c2cc(C)cc(C)c21 (stereo not given)	none
COc1cccc2c1C(=O)c1c(O)c3c(c(O)c1C2=O)C[C@@](O)(C(C)=O)C[C@@H]3O[C@H]1C[C@H](N)[C@H](O)[C@H](C)O1	none
c1ccc2c(c1)Nc1nc3ccccc3nc1N2	RMI-FANCM inh -3
Cc1cc(-c2ccccc2)nc2oc3c(SCC(=O)c4ccc(-c5ccccc5)cc4)ncnc3c12	RMI-FANCM inh 32
COc1ccccc1N=Cc1ccccc1OC(=O)c1ccccc1Br	none
COCCN1CCCc2ccc(NS(=O)(=O)c3ccc(OC)cc3)cc21	none
COc1cccc2cc(C(=O)Nc3nnc(-c4cc(C)nn4C)o3)oc12	none
O=C(c1cccnc1Oc1ccccc1)N1CCN(C2c3ccccc3-c3ccccc32)CC1	none
CCOc1cccc2c1Oc1[nH]c(-c3cccc(OC)c3O)nc(=S)c1C2	RMI-FANCM inh 12
CN(C)c1ccc(CCCNC(=O)c2ccccc2C(F)(F)F)cc1	none
Cc1cc(NC(=O)C(C)(C)Oc2ccc(Cl)cc2)nc2c1c(=O)oc1ccccc12	none
CSc1ccc(C2NC(=S)NC(C)=C2c2nc(-c3ccc(C)cc3)no2)cc1 (stereo not given)	none
O=C(NCCn1ncccc1=O)Nc1cccc(Cl)c1	none
Cc1ccc2nc(-c3ccc(OCC(=O)N=Nc4c(O)[nH]c5ccccc45)cc3)cc(-c3ccccc3)c2c1	RMI-FANCM inh 20
CCN1CCCc2cc(CCNC(=O)c3ccc(OC(C)C)cc3)ccc21	RMI-FANCM inh 20
O=C(/C=C/c1cccs1)Nc1nccs1	none
COC(=O)c1ccc2c(c1)C(=O)/C(=C/c1ccc(O)c(OC)c1)O2	none
O=[N+]([O-])c1ccc(SC2=NCCN2)c(Cl)c1	none
CCCN1CCCc2cc(CCNC(=O)COc3ccccc3F)ccc21	none
Fc1ccc(-c2csc(N/N=C\c3ccccc3)n2)cc1	none
COC(=O)c1ccc(C(=O)NCc2ccsc2)cc1	none
CCCOc1ccc(-c2cc(C(=O)N=Nc3c(O)[nH]c4ccccc34)[nH]n2)cc1	none
CCCN1CCCc2cc(CCNC(=O)COCC)ccc21	RMI-FANCM inh 27
